The supplement of paper PMC6897291
Where a name gives a salt, the structure may show the parent alone.

Tests used:
[1] = tested on: RIVA; assay: growth inhibition by drug plus 177Lu-lilotomab satetraxetan (1 - RLU/untreated control) (fraction); higher = stronger inhibition; settings: 177Lu-lilotomab satetraxetan 0.5 ug/ml
How it was run: (§1)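 Growth inhibition was calculated from RealTime-Glo RLU against untreated no-drug wells. Values equal 1 − RLU/mean of 48 untreated no-drug wells per plate, read daily from day 3 after 1 h at 37°C. RIVA and U-2932 cells, with or without 18 h pretreatment by a radiolabelled anti-CD37 antibody conjugate (~600 MBq/mg; 0.5 µg/ml RIVA, 1 µg/ml U-2932), were washed and plated at 3,000 cells/well on compound-printed plates at 10/100 nM (RIVA) or 10/1,000 nM (U-2932).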

[2] = tested on: U-2932; assay: growth inhibition by drug alone (1 - RLU/untreated control) (fraction); higher = stronger inhibition; settings: 177Lu-lilotomab satetraxetan 0 ug/ml
How it was run: as §1

[3] = tested on: RIVA; assay: as above; settings: 177Lu-lilotomab satetraxetan 0 ug/ml
How it was run: as §1

[4] = tested on: U-2932; assay: growth inhibition by drug plus 177Lu-lilotomab satetraxetan (1 - RLU/untreated control) (fraction); higher = stronger inhibition; settings: 177Lu-lilotomab satetraxetan 1 ug/ml
How it was run: as §1

Structure (SMILES)	growth inhibition by drug plus 177Lu-lilotomab satetraxetan ([1]; 100 nM, time (day): 5)	growth inhibition by drug plus 177Lu-lilotomab satetraxetan ([1]; 100 nM, time (day): 6)	growth inhibition by drug alone ([2]; 10 nM, time (day): 3)	growth inhibition by drug alone ([2]; 10 nM, time (day): 4)	growth inhibition by drug alone ([2]; 10 nM, time (day): 5)	growth inhibition by drug alone ([2]; 10 nM, time (day): 6)	growth inhibition by drug alone ([2]; 1000 nM, time (day): 3)	growth inhibition by drug alone ([2]; 1000 nM, time (day): 4)	growth inhibition by drug alone ([2]; 1000 nM, time (day): 5)	growth inhibition by drug alone ([2]; 1000 nM, time (day): 6)	growth inhibition by drug alone ([3]; 10 nM, time (day): 3)	growth inhibition by drug alone ([3]; 10 nM, time (day): 4)	growth inhibition by drug alone ([3]; 10 nM, time (day): 5)	growth inhibition by drug alone ([3]; 10 nM, time (day): 6)	growth inhibition by drug alone ([3]; 100 nM, time (day): 3)	growth inhibition by drug alone ([3]; 100 nM, time (day): 4)	growth inhibition by drug alone ([3]; 100 nM, time (day): 5)	growth inhibition by drug alone ([3]; 100 nM, time (day): 6)	growth inhibition by drug plus 177Lu-lilotomab satetraxetan ([4]; 10 nM, time (day): 3)	growth inhibition by drug plus 177Lu-lilotomab satetraxetan ([4]; 10 nM, time (day): 4)	growth inhibition by drug plus 177Lu-lilotomab satetraxetan ([4]; 10 nM, time (day): 5)	growth inhibition by drug plus 177Lu-lilotomab satetraxetan ([4]; 10 nM, time (day): 6)	growth inhibition by drug plus 177Lu-lilotomab satetraxetan ([4]; 1000 nM, time (day): 3)	growth inhibition by drug plus 177Lu-lilotomab satetraxetan ([4]; 1000 nM, time (day): 4)	growth inhibition by drug plus 177Lu-lilotomab satetraxetan ([4]; 1000 nM, time (day): 5)	growth inhibition by drug plus 177Lu-lilotomab satetraxetan ([4]; 1000 nM, time (day): 6)	growth inhibition by drug plus 177Lu-lilotomab satetraxetan ([1]; 10 nM, time (day): 3)	growth inhibition by drug plus 177Lu-lilotomab satetraxetan ([1]; 10 nM, time (day): 4)	growth inhibition by drug plus 177Lu-lilotomab satetraxetan ([1]; 10 nM, time (day): 5)	growth inhibition by drug plus 177Lu-lilotomab satetraxetan ([1]; 10 nM, time (day): 6)	growth inhibition by drug plus 177Lu-lilotomab satetraxetan ([1]; 100 nM, time (day): 3)	growth inhibition by drug plus 177Lu-lilotomab satetraxetan ([1]; 100 nM, time (day): 4)
O=C1C(Cl)=C(NCCN2CCOCC2)C(=O)c2ncccc21	0.626	0.631	–	–	–	–	–	–	–	–	–	–	–	–	–	–	–	–	–	–	–	–	–	–	–	–	–	–	–	–	–	–
COc1ccc2c3n(c(=NC(=O)c4cccnc4)nc2c1OC)CCN3	0.551	0.551	0.1	0.0853	-0.0391	-0.132	0.165	0.128	0.0515	0.0321	0.159	0.0605	-0.0752	-0.345	0.0975	0.0435	0.0156	-0.048	0.021	0.066	0.0894	0.178	0.192	0.175	0.166	0.278	0.429	0.534	0.559	0.569	0.482	0.53
Nc1nc(N)c(N=O)c(OCC2CCCCC2)n1	0.43	0.399	-0.102	-0.0718	-0.059	0.0483	-0.102	-0.0762	-0.0902	-0.132	-0.226	-0.243	-0.283	-0.504	-0.331	-0.36	-0.322	-0.473	-0.0542	-0.0355	-0.000656	0.134	-0.0976	-0.0168	0.00555	0.0733	0.229	0.419	0.456	0.476	0.322	0.426
CN1CCN(CCOc2cc(OC3CCOCC3)c3c(Nc4c(Cl)ccc5c4OCO5)ncnc3c2)CC1 [Saracatinib (AZD0530)]	0.549	0.544	0.0465	0.00941	-0.0204	-0.381	-0.139	-0.146	-0.173	-0.33	-0.108	-0.164	-0.326	-0.893	-0.52	-0.418	-0.423	-0.554	-0.0675	-0.00671	0.0506	0.0536	-0.174	-0.108	-0.0137	0.1	0.366	0.494	0.508	0.537	0.458	0.536
O=C(CCCCCCC(=O)Nc1cccnc1)NO [Pyroxamide]	0.511	0.509	-0.0932	-0.0929	-0.129	-0.234	0.82	0.79	0.759	0.717	-0.263	-0.352	-0.468	-0.514	-0.333	-0.305	-0.265	-0.306	-0.106	-0.0647	-0.00568	0.0937	0.6	0.542	0.472	0.474	0.358	0.433	0.464	0.49	0.454	0.507
O=C1CN2Cc3c(ccc(Cl)c3Cl)N=C2N1 [Anagrelide hydrochloride]	0.579	0.558	0.1	0.0554	-0.0277	-0.0568	0.0693	0.0958	0.0817	0.0377	0.16	0.111	0.0638	-0.0807	0.214	0.214	0.119	0.0727	0.101	0.119	0.141	0.272	0.0494	0.088	0.102	0.224	0.579	0.615	0.628	0.641	0.541	0.572
CC(C)C[C@H](NC(=O)[C@H](Cc1ccccc1)NC(=O)c1cnccn1)B(O)O [Bortezomib (Velcade)]	0.989	0.99	0.965	0.971	0.976	0.978	0.985	0.984	0.985	0.985	0.923	0.946	0.958	0.96	0.978	0.978	0.978	0.976	0.952	0.967	0.976	0.98	0.986	0.987	0.986	0.988	0.955	0.969	0.976	0.98	0.989	0.989
C#Cc1cccc(Nc2ncnc3cc(OCCOC)c(OCCOC)cc23)c1 [Erlotinib HCl]	0.788	0.724	0.33	0.251	0.131	0.0458	0.731	0.715	0.655	0.621	0.349	0.233	0.131	-0.221	0.656	0.642	0.6	0.46	0.195	0.2	0.208	0.267	0.712	0.704	0.691	0.685	0.595	0.534	0.536	0.524	0.791	0.81
O=C(Nc1ccccc1-c1cn2c(CN3CCNCC3)csc2n1)c1cnc2ccccc2n1	0.516	0.514	0.102	0.0775	-0.0151	-0.0612	0.0868	0.0879	0.00704	-0.1	0.0628	0.0902	0.0591	-0.163	-0.0368	-0.02	-0.0409	-0.193	0.0225	0.0594	0.101	0.14	0.141	0.171	0.103	0.146	0.404	0.522	0.563	0.562	0.418	0.513
O=C(/C=C/C#Cc1cccc(NS(=O)(=O)c2ccccc2)c1)NO [Oxamflatin]	0.691	0.686	0.0723	0.054	0.00482	-0.0197	0.851	0.808	0.766	0.702	0.0849	0.0278	0.0468	0.0353	0.675	0.482	0.435	0.389	-0.0134	0.0236	0.0539	0.158	0.941	0.947	0.958	0.96	0.518	0.564	0.59	0.607	0.726	0.683
OC[C@H]1O[C@@H](n2cnc3c2N=CNC[C@H]3O)C[C@@H]1O [Pentostatin]	0.5	0.513	0.1	0.0372	-0.116	-0.114	-0.0219	-0.074	-0.147	-0.0984	0.0173	-0.0212	-0.109	-0.624	-0.427	-0.321	-0.314	-0.387	-0.00817	0.056	0.0512	0.0351	0.0728	0.0721	0.118	0.207	0.472	0.557	0.557	0.555	0.399	0.488
CNNCc1ccc(C(=O)NC(C)C)cc1 [Procarbazine hydrochloride (Matulane)]	0.563	0.554	0.123	0.0702	-0.0853	-0.113	0.0616	0.0673	0.00725	-0.144	0.0732	0.0412	0.0155	-0.0516	-0.184	-0.167	-0.142	-0.189	0.0466	0.103	0.15	0.195	0.0453	0.108	0.126	0.177	0.542	0.584	0.596	0.607	0.494	0.553
CCC(C)(C)C(=O)O[C@H]1C[C@@H](C)C=C2C=C[C@H](C)[C@H](CC[C@@H]3C[C@@H](O)CC(=O)O3)[C@H]21 [Simvastatin (Zocor)]	0.501	0.48	-0.0841	-0.0759	-0.00492	0.136	-0.019	-0.0256	-0.0695	-0.0808	-0.198	-0.217	-0.225	-0.276	-0.024	-0.0809	-0.115	-0.175	-0.0665	-0.0212	-0.00846	0.124	-0.0261	-0.0186	-0.0188	0.0898	0.493	0.554	0.575	0.582	0.469	0.494
CC(=O)O[C@@]12CO[C@@H]1C[C@H](O)[C@@]1(C)C(=O)[C@H](O)C3=C(C)[C@@H](OC(=O)[C@H](O)[C@@H](NC(=O)OC(C)(C)C)c4ccccc4)C[C@@](O)([C@@H](OC(=O)c4ccccc4)[C@H]21)C3(C)C [Docetaxel (Taxotere)]	0.985	0.987	0.953	0.965	0.974	0.978	0.964	0.972	0.977	0.98	0.953	0.967	0.973	0.973	0.949	0.964	0.969	0.971	0.96	0.971	0.977	0.983	0.966	0.977	0.982	0.985	0.968	0.982	0.985	0.988	0.967	0.979
